Data as given in PubChem BioAssay (Tox21).
A number with no mark means an inactive call. Results filed as inconclusive are left out. Where a call stands in place of a potency, no number is given. Activity calls are given as the source filed them. Unless noted, calls follow the shape of the dose curve; as a rule, active = well fitted curve in the direction sought with a large enough effect in the repeat runs; inconclusive = weak or mixed curves; inactive = no such curve, though single readings can be large; an effect the other way counts as inactive or inconclusive.

Tests used:
[1] = molecular target: Progesterone receptor (Homo sapiens) (UniProt P06401); assay: qHTS assay to identify small molecule agonists of the progesterone receptor (PR) signaling pathway (AID 1346784; calls by dose curve; also: nearly all actives have a fitted effect of over 30% in size)
Chain of Progesterone receptor (Homo sapiens) (P06401 whole entry, looked up): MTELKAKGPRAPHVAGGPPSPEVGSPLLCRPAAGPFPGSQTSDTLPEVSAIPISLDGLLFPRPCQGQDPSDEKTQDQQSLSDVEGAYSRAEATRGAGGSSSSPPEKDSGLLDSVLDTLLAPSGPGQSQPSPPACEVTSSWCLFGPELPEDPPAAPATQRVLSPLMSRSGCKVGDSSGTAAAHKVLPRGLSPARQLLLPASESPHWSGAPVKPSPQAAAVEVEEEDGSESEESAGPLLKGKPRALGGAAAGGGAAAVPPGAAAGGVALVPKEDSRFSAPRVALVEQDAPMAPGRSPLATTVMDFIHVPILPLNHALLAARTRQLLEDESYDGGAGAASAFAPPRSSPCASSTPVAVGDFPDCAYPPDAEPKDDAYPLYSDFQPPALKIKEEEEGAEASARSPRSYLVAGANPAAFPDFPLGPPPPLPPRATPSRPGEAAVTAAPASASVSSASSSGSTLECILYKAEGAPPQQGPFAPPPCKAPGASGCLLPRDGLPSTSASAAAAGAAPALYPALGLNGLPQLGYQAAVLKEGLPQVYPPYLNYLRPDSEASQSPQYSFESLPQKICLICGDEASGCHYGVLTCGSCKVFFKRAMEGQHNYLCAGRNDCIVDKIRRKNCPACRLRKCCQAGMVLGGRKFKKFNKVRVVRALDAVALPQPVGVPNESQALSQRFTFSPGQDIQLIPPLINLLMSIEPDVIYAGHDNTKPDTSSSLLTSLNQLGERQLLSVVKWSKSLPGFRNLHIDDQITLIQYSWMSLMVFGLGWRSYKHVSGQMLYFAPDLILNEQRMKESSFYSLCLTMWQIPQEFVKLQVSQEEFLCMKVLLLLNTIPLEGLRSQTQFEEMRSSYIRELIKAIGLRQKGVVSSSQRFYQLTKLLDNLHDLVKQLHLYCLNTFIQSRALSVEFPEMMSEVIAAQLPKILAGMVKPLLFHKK
How it was run: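 PR-UAS-bla HEK 293T cells carrying a UAS-driven beta-lactamase reporter were seeded in medium with 2% charcoal-stripped FBS, preincubated 6 hr at 37C, then exposed to compounds in DMSO for 16 hr; agonism was read by LiveBLAzer B/G FRET fluorescence.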

[2] = molecular target: Progesterone receptor (Homo sapiens) (UniProt P06401); assay: qHTS assay to identify small molecule antagonists of the progesterone receptor (PR) signaling pathway (AID 1346795; active = well fitted inhibition curve with a large enough effect in the signal ratio in the repeat runs, not every such curve was filed as active; the % refers to the signal ratio)
How it was run: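 PR-UAS-bla HEK293T cells carrying a UAS-driven beta-lactamase reporter were plated in medium with 2% charcoal-stripped FBS and rested 6 hr at 37C. Compounds were added with 1 nM R5020 (final) for 16 hr, then FRET substrate loaded 2 hr at room temperature.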

[3] = qHTS assay to identify small molecule antagonists of the progesterone receptor (PR) signaling pathway - cell viability counter screen (AID 1346798); also: series mostly up to about 92 µM; nearly all actives have a fitted effect of over 50% in size
How it was run: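 PR-UAS-bla HEK293T cells in medium with 2% charcoal-stripped FBS were treated with compounds plus R5020 for 16 hr at 37C. Cell viability was then read by CellTiter-Glo luminescence after 30 min at room temperature in the same wells.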

[4] = qHTS assay to identify small molecule agonists of the progesterone receptor (PR) signaling pathway - cell viability counter screen (AID 1346799; calls by dose curve; also: nearly all actives have a fitted effect of over 45% in size)
How it was run: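 PR-UAS-bla HEK293T cells, 3,000 per well in medium with 2% charcoal-stripped FBS, were preincubated 6 hr at 37C, then exposed to compounds for 16 hr; viability was read as CellTiter-Glo luminescence after 30 min at room temperature.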

[5] = qHTS assay to identify small molecule agonists of the TGF-beta/Smad signaling pathway - cell viability counter screen (AID 1346829); also: top concentration of the series differs between compounds; nearly all actives have a fitted effect of over 45% in size
How it was run: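 Here the cytotoxicity of library compounds is measured in SBE-bla HEK 293T cells treated for 5 hr, using CellTiter-Glo added to wells already read for the beta-lactamase reporter.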

[6] = qHTS assay to identify small molecule agonists of the TGF-beta/Smad signaling pathway (AID 1346859; active = well fitted activation curve with a large enough effect in the signal ratio in the repeat runs, not every such curve was filed as active; the % refers to the signal ratio; also: series mostly up to about 77 µM)
How it was run: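 HEK 293T cells stably carrying a beta-lactamase reporter driven by the Smad binding element were seeded overnight, exposed to DMSO-dissolved compounds for 5 hr at 37 C, 5% CO2, then loaded with FRET substrate for 2 hr at room temperature.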

[7] = Human pregnane X receptor (PXR) small molecule agonists, qHTS cell viability counter screen (AID 1346977); also: nearly all actives have a fitted effect of over 50% in size; also: potency is read from the fitted curve at half-maximal effect
How it was run: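 PXR-Luc HepG2 cells in medium with 5% charcoal-stripped FBS were pre-incubated 5hr, then exposed to compounds for 24hr at 37C. Viability was read in the same wells by CellTiter-Fluor fluorescence, reagent added after 23hr with a 1hr incubation.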

[8] = Caspase-3/7 induction in HepG2 cells by small molecules, qHTS assay (AID 1346978); also: nearly all actives have a fitted effect of over 15% in size
How it was run: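 Wild-type HepG2 cells (2,000/well) were settled 5 h at 37 C, 5% CO2, then exposed to compounds in DMSO for 17 h. Caspase-3/7 activity was read by luminescence 30 min after adding Caspase-Glo 3/7 reagent at room temperature.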

[9] = Caspase-3/7 induction in CHO-K1 cells by small molecules, qHTS cell viability counter screen (AID 1346979); also: nearly all actives have a fitted effect of over 35% in size; also: potency is read from the fitted curve at half-maximal effect
How it was run: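 Wild-type CHO-K1 cells were seeded at 1,500 per well, rested 5hr at 37 C, then exposed to compounds in DMSO. After 16hr, CellTiter-Fluor reagent was added and fluorescence read 1hr later as the viability measure.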

[10] = Caspase-3/7 induction in CHO-K1 cells by small molecules, qHTS assay (AID 1346980); also: nearly all actives have a fitted effect of over 15% in size
How it was run: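 Wild-type cells were seeded at 1,500 per well and settled 5 hr at 37 C, 5% CO2, then exposed to DMSO-dissolved compounds for 17 hr. Caspase-Glo 3/7 reagent was added, and luminescence was read after 30min at room temperature.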

[11] = Caspase-3/7 induction in HepG2 cells by small molecules, qHTS cell viability counter screen (AID 1346981); also: nearly all actives have a fitted effect of over 30% in size; also: potency is read from the fitted curve at half-maximal effect
How it was run: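 Steps: seed 2,000 HepG2 cells per well; incubate 5 hr at 37 C; pin-add compounds in DMSO; incubate 16 hr; add CellTiter-Fluor; after 1 hr at 37 C and 5% CO2, read fluorescence.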

[12] = molecular target: Nuclear receptor subfamily 1 group I member 2 (Homo sapiens) (UniProt O75469); assay: Human pregnane X receptor (PXR) small molecule agonists, qHTS assay (AID 1346982); also: nearly all actives have a fitted effect of over 35% in size
Chain of Nuclear receptor subfamily 1 group I member 2 (Homo sapiens) (O75469 whole entry, looked up): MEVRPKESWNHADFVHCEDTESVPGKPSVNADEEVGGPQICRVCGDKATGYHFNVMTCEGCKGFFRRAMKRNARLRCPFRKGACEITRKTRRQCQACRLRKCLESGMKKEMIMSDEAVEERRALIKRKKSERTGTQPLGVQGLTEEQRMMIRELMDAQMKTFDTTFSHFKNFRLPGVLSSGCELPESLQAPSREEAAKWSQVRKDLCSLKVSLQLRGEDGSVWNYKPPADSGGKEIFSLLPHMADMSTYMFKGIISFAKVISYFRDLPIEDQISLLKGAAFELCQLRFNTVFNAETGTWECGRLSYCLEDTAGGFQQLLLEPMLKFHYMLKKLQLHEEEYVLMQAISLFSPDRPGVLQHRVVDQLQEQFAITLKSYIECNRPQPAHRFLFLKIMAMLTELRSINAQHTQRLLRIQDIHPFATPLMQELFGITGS
How it was run: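 Agonist mode qHTS: PXR-Luc HepG2 cells plated 5 hr before DMSO-dissolved compounds were pinned in, cultured 24 hr at 37 C, 5% CO2; ONE-Glo luminescence readout.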

[13] = molecular target: Nuclear receptor subfamily 1 group I member 2 (Rattus norvegicus) (UniProt Q9R1A7); assay: Rat pregnane X receptor (rPXR) activation by small molecules, qHTS assay (AID 1346983); settings: rPXR luciferase reporter cells, One-Glo luminescence, 24 h; max activation: hits give high values; also: nearly all actives have a fitted effect of over 20% in size
Chain of Nuclear receptor subfamily 1 group I member 2 (Rattus norvegicus) (Q9R1A7 whole entry, looked up): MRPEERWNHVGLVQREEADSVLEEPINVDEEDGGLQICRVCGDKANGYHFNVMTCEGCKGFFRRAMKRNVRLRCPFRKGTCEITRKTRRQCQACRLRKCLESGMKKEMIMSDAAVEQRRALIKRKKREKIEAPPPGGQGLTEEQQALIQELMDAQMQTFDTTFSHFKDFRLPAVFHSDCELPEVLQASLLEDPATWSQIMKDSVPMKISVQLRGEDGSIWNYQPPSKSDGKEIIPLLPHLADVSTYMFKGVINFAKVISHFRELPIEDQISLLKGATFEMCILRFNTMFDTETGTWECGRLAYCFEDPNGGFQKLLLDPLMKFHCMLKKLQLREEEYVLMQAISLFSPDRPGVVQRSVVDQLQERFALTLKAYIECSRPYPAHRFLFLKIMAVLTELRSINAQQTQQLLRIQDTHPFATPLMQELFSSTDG
How it was run: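 Cell-based rPXR luciferase reporter assay, 2,000 cells per well, rested 5hr at 37 C before compound addition in DMSO, then 24 hr at 37 C. One-Glo reagent was added and luminescence read after 30 min at room temperature.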

[14] = molecular target: Nuclear receptor subfamily 1 group I member 2 (Homo sapiens) (UniProt O75469); assay: Human pregnane X receptor (PXR) activation by small molecules, qHTS assay (AID 1346985); also: nearly all actives have a fitted effect of over 40% in size
How it was run: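 DPX-2 cells (HepG2 co-transfected with a PXR response element and a CYP3A4-promoter luciferase construct) were seeded at 2,000 per well, rested 5 hr at 37C, then exposed to DMSO-dissolved compounds for 24 hr. Activation was read as luciferase luminescence.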

[15] = molecular target: Cytochrome P450 2D6 (Homo sapiens) (UniProt P10635); assay: Cytochrome P450 Family 2 Subfamily D Member 6 (CYP2D6) small molecule antagonists: luciferase reporter qHTS assay (AID 1671196); also: nearly all actives have a fitted effect of over 50% in size; also: potency is read from the fitted curve at half-maximal effect
Chain of Cytochrome P450 2D6 (Homo sapiens) (P10635 whole entry, looked up): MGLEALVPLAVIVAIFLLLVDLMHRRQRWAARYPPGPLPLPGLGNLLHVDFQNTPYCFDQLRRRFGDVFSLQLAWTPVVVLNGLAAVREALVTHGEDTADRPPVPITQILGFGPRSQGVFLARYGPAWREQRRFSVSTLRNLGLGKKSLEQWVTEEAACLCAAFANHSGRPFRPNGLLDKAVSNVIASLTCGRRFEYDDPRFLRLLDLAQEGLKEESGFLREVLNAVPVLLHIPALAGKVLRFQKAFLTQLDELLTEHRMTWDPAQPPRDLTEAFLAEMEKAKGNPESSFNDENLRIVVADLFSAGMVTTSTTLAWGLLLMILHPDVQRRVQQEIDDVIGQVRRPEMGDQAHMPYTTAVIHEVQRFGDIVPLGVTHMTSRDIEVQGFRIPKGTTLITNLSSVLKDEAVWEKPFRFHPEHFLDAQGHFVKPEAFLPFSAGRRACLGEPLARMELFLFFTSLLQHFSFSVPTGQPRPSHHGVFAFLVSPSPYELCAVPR
How it was run: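 P450-Glo format: CYP2D6 converts a proluciferin substrate to luciferin in an NADPH-driven reaction lasting 1 h at room temperature. Light output, proportional to CYP2D6 activity, reflects interference by test chemicals.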

[16] = molecular target: Cytochrome P450 2C19 (Homo sapiens) (UniProt P33261); assay: Cytochrome P450 Family 2 Subfamily C Member 19 (CYP2C19) small molecule antagonists: luciferase reporter qHTS assay (AID 1671197); also: nearly all actives have a fitted effect of over 65% in size; also: potency is read from the fitted curve at half-maximal effect
Chain of Cytochrome P450 2C19 (Homo sapiens) (P33261 whole entry, looked up): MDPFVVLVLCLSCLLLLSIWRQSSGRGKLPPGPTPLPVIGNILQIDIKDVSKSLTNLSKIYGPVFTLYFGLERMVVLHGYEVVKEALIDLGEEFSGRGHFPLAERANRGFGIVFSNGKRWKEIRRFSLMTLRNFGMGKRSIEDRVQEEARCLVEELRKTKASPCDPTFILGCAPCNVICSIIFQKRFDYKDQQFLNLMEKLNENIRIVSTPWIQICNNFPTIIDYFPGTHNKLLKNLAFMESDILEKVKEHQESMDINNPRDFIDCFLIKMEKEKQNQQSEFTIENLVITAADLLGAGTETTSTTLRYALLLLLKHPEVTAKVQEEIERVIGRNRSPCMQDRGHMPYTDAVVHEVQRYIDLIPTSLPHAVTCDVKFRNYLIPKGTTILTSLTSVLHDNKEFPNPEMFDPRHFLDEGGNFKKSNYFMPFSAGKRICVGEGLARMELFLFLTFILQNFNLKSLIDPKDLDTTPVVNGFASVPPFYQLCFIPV
How it was run: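 Light output is proportional to CYP2C19 activity: proluciferin substrate is converted to luciferin, then detected by a luciferin detection reagent that also stops the 1 h, 37C NADPH-driven reaction. Ketoconazole serves as positive control.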

[17] = qHTS assay to identify small molecule antagonists of the TGF-beta/Smad signaling pathway - cell viability counter screen (AID 1346824); also: nearly all actives have a fitted effect of over 50% in size
How it was run: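 SBE-bla HEK 293T cells were plated overnight at 37 C, then given compounds in DMSO plus TGF-beta1 (added as 0.25 ng/mL solution) for 5 hr. After the bla read, CellTiter-Glo was added to the same wells and luminescence read after 30 min at room temperature.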

[18] = molecular target: Thyrotropin-releasing hormone receptor (Homo sapiens) (UniProt P34981); assay: qHTS assay to identify small molecule antagonists of the thyrotropin-releasing hormone receptor (TRHR) signaling pathway (AID 1346877; active = well fitted inhibition curve with a large enough effect in the repeat runs, not every such curve was filed as active; also: series mostly up to about 51 µM)
Chain of Thyrotropin-releasing hormone receptor (Homo sapiens) (P34981 whole entry, looked up): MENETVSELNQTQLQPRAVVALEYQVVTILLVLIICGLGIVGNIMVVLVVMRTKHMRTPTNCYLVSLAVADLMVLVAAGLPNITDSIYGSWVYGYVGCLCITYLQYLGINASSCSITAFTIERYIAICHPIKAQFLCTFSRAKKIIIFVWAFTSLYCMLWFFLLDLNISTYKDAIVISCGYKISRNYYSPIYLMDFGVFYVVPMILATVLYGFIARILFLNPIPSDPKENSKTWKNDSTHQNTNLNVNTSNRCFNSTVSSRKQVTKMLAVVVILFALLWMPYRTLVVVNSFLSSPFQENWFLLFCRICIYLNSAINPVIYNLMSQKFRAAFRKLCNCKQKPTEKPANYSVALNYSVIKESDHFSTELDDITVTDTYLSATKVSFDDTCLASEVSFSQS
How it was run: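 Cells (TRHR-HEK293) are plated and kept 18 h at 37 °C/5% CO2. A calcium-sensitive dye is added for 2 h, compound follows for 5 min at room temperature, and TRH is then given at 1 nM final.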

[19] = molecular target: Thyrotropin-releasing hormone receptor (Homo sapiens) (UniProt P34981); assay: qHTS assay to identify small molecule agonists of the thyrotropin-releasing hormone receptor (TRHR) signaling pathway (AID 1346891; calls by dose curve; also: series mostly up to about 58 µM)
How it was run: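 TRHR-expressing HEK293 cells were plated 18 h at 37 °C/5% CO2, loaded with calcium dye 2 h at 37 °C, then given compound in DMSO; fluorescence was read kinetically for 3 min at 1 s intervals.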

[20] = molecular target: Nuclear receptor subfamily 1 group I member 2 (Homo sapiens) (UniProt O75469); assay: CYP3A4 induction through human pregnane X receptor (PXR) by small molecules, qHTS assay (AID 1346984); also: nearly all actives have a fitted effect of over 40% in size
How it was run: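 Steps: seed DPX-2 cells, 5 hr at 37C; pin-transfer compounds; 24 hr at 37C; add Luciferin-IPA (3uM final), 3 hr at 37C; add One-Glo, 30 min RT; read luminescence.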

Compound | Potency [1] | Potency [2] | Potency [3] | Potency [4] | Potency [5] | Potency [6] | Potency [7] | Potency [8] | Potency [9] | Potency [10] | Potency [11] | Potency [12] | max activation [13] | Potency [14] | Potency [15] | Potency [16] | Potency [17] | Potency [18] | Potency [19] | Potency [20]
CC(=O)SC[C@@H](Cc1ccccc1)C(=O)NCC(=O)OCc1ccccc1 | inactive | inactive | inactive | inactive | inactive | inactive | inactive | inactive | inactive | inactive | inactive | inactive | -6.71% | inactive | 1.1 µM (active) | 0.617 µM (active) | – | – | – | –
NC(=O)NS(=O)(=O)c1ccc(N)cc1 | inactive | inactive | inactive | – | inactive | inactive | inactive | inactive | inactive | inactive | inactive | inactive | -4.58% | inactive | inactive | inactive | inactive | inactive | inactive | inactive
O=C1c2c(O)ccc(Nc3ccc(CCO)cc3)c2C(=O)c2c([N+](=O)[O-])ccc(O)c21 | inactive | inactive | inactive | inactive | inactive | inactive | 43.3 µM (active) | inactive | 54.5 µM (active) | inactive | 54.5 µM (active) | – | – | – | – | 39.9 µM (active) | – | inactive | inactive | –
C[C@H]1[C@H]2CC[C@H]3[C@@H]4CC=C5C[C@@H](N(C)C)CC[C@]5(C)[C@H]4CC[C@]23CN1C | inactive | inactive | inactive | inactive | inactive | inactive | – | inactive | inactive | inactive | inactive | – | -5.76% | – | – | inactive | – | inactive | – | –
CC1=NC(C)OC1C (configuration not stated) | inactive | inactive | inactive | – | inactive | inactive | – | inactive | inactive | inactive | inactive | – | – | – | 71 µM (active) | – | inactive | inactive | inactive | –
Cc1nc(-c2ccc3c(c2)CCN(CCC2CCC(NC(=O)/C=C/c4ccc(F)cc4)CC2)CC3)no1 (configuration not stated) | inactive | inactive | inactive | inactive | inactive | inactive | inactive | inactive | – | inactive | inactive | inactive | – | – | inactive | inactive | inactive | inactive | inactive | –
Cc1cccc(S(=O)(=O)O)c1C | inactive | inactive | inactive | inactive | inactive | inactive | inactive | inactive | – | inactive | inactive | inactive | – | – | inactive | inactive | inactive | inactive | inactive | –
